Source: PubChem (National Center for Advancing Translational Sciences (NCATS))
In the library only some 19% were active in any assay of this set; here they are far more common.
TDP1 cell CPT = growth inhibition of DT40 Tdp1-/-;hTDP1 cells with camptothecin (screen for TDP1 inhibitors); chicken DT40 Tdp1-/-;hTDP1 cells + 20 nM CPT, ATP luminescence, 48 h; Potency, µM (highest dose often 46.2 µM), without a hit: at the top dose activity change, negative = growth inhibition, usual class: inhibitors; 420,000 compounds, 12% hits; note: nearly all actives have a fitted effect of over 55% in size
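Chicken DT40 Tdp1-/- cells complemented with human TDP1, 400 cells/well, exposed to compounds plus 20 nM camptothecin for at least 48 h at 37 C; viability read as ATP content by CellTiter-Glo luminescence.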
KB-V1 MDR tox = KB-V1 MDR subline cytotoxicity | 400,000 compounds, 3.4% hits | AID 1347076 | KB-V1 MDR cells viability, CellTiter-Glo, 72 h | Potency, µM (series often up to 46.1 µM), usual class: cytotoxic; note: nearly all actives have a fitted effect of over 60% in size
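Potencies derive from concentration-effect curves fitted to normalized luminescence (CellTiter-Glo) of KB-V1 cells treated for 72 h at 37 degrees C in phenol-red-free DMEM containing 10% FBS.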
DT40 TDP1 no CPT = qHTS for Inhibitors of human tyrosyl-DNA phosphodiesterase 1 (TDP1): qHTS in cells in absence of CPT; DT40 Tdp1-/- hTDP1 cells, no CPT, ATP luminescence, 48 h; Potency, µM (doses to about 46.2 µM), for inactives: at the top dose activity change, negative = growth inhibition, actives largely listed as inhibitors; 420,000 compounds, 15% hits; AID 686978, 2013; note: nearly all actives have a fitted effect of over 55% in size
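Growth kinetics read by CellTiter-Glo luminescence after ≥48 hr at 37 °C. Cells: DT40 Tdp1-/- stably carrying human TDP1, 400 per well, compound exposure in the absence of CPT (DMSO vehicle).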
KB-3-1 tox = kills parental KB-3-1 adenocarcinoma cells; KB-3-1 viability, CellTiter-Glo ATP luminescence, 72 h; Potency, µM (series often up to 46.1 µM), hits mostly cytotoxic; 400,000 compounds, 1.4% hits; AID 1347075; note: nearly all actives have a fitted effect of over 60% in size
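Using CellTiter-Glo luminescence, growth of non-resistant KB-3-1 adenocarcinoma cells is assessed 72 h after pin-tool compound addition at 37 °C. Normalized responses across the concentration series yield fitted curves.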
HT1080 IDH1KD tx = kills HT-1080 cells with IDH1 knockdown; AID 686971; HT-1080 IDH1 knockdown viability, ATP luminescence, 48 h; 360,000 compounds, 2% hits; Potency, µM (titrated, usually from 46.1 µM), inactives show at the top dose activity, negative = toxicity, most hits filed as cytotoxic;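 note: 0% = DMSO wells and -100% = cell-free medium wells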
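% activity derives from luminescence (CellTiter-Glo), normalised to DMSO and no-cell wells. HT-1080-IDH1KD cells, 750/well, had 48 h compound exposure at 37 °C.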
HT1080-NT tox = kills 2HG-producing HT-1080-NT fibrosarcoma cells; 360,000 compounds, 1.6% hits; HT-1080-NT fibrosarcoma viability, CellTiter-Glo ATP luminescence, 48 h; AID 686970; Potency, µM (titrated, usually from 46.1 µM), for the others: at the highest dose activity, negative = less viability, most hits filed as cytotoxic;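 note: NT is the 2HG producing partner of a matched IDH1 knockdown line; 0% = DMSO-treated cells and -100% = media-only wells without cells; nearly all actives have a fitted effect of over 55% in size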
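Fibrosarcoma NT cells, 750 per well in 5% FBS RPMI, were exposed to compound for 48 hours. Viability: CellTiter-Glo luminescence.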
* hit, by the source's call; i = inactive; ? = inconclusive; / = no result shown. Calls come from the whole dose curve; as a rule, active = well fitted curve in the direction sought with a large enough effect; inconclusive = small, poorly fitted or top-dose-only effect, or another doubt; inactive = no such curve, though single readings can be large; an effect the other way counts as inactive or inconclusive. Unless noted, % is set by controls: 0 for no effect and ±100 for the full control effect; potency is the fitted concentration of half-maximal effect.

SMILES	TDP1 cell CPT	KB-V1 MDR tox	DT40 TDP1 no CPT	KB-3-1 tox	HT1080 IDH1KD tx	HT1080-NT tox
Cc1ccc(C2CC(=O)Nc3c2c(C)nn3-c2nc(C)cc(C)n2)c(C)c1 (stereo not given)	-14%	i	-25%	i	/	/
Cc1cc(=O)oc2cc(OCC3CC(c4ccc(Br)cc4)=NO3)ccc12 (stereo not given)	?	21µM*	16µM*	?	5%	22%
O=C(COC(=O)c1ccccc1OCc1ccccc1Cl)NCC1CCCO1 (stereo not given)	?	i	?	i	-2%	1%
COc1ccc(-c2cc(OC(=O)c3ccccc3C)c3c(C)oc(C)c3c(=O)c2)cc1	?	i	16µM*	i	/	/
O=C(NC1CCCC1)C(c1ccco1)N1CCC(O)(c2ccc(Cl)cc2)CC1 (stereo not given)	23µM*	?	18µM*	i	7%	9%
COc1cc(NC(=O)COc2ccc(Cl)cc2)ccc1NC(=O)C(C)C	?	i	?	i	-3%	-2%
O=C(CN1C(=O)C2CCCCC2C1=O)Nc1nc(-c2ccccn2)cs1 (stereo not given)	12µM*	?	10µM*	?	?	?
Cc1ccc(-c2cc(-c3ccccc3C)[nH]n2)c(O)c1	?	13µM*	?	21µM*	18µM*	21µM*
CCOC(=O)c1c(NC(=O)c2ccc(C)cc2)sc2c1CC(C)(C)OC2	?	i	18µM*	i	-19%	-23%
CCC(C)/C(C)=N/NC(=O)c1ccc(CSc2nc3ccccc3s2)cc1 (stereo not given)	15µM*	23µM*	23µM*	?	-13%	-15%
O=C(Nc1ccccc1)N1CCN(c2nc(-c3ccccc3)ns2)CC1	23µM*	i	16µM*	i	-13%	-30%
Cc1ccc(-n2[nH]c3c4c(ccc3c2=O)C(=O)c2ccccc2C4=O)cc1	-8%	i	-21%	i	20%	24%
COc1ccc(NC(=O)c2cnc3sc(N4CCOCC4)nn3c2=O)c(OC)c1	-15%	?	3%	i	/	/
COC(=O)c1ccc(NC(=O)CCN2C(=O)CSC2=O)cc1	-2%	?	-2%	i	-1%	6%
Cc1nnc(N2CCN(c3ccccc3F)CC2)c2c1nnn2Cc1ccc(F)cc1	?	?	?	i	/	/
O=C(CCl)c1ccc2c(c1)CCCC2	0.89µM*	i	0.79µM*	i	/	/
Cc1ccc(P(C)(=O)c2ccc(C)cc2)cc1	-8%	i	-12%	i	19%	9%
CCOC(=O)c1cc2c(=O)n3cccc(C)c3nc2n(CCCOC)c1=NC(=O)c1cccnc1	-28%	12µM*	23µM*	i	12%	9%
C=CCc1ccc(OCCOCCOc2cccc3ccc(C)nc23)c(OC)c1	18µM*	?	11µM*	i	?	?
O=[N+]([O-])c1ccc(C=NNC(=S)Nc2ccc(F)cc2)cc1	1.5µM*	i	2.9µM*	i	-13%	-11%
CCN(C(=O)Cn1c(Cl)nc2c1c(=O)n(C)c(=O)n2C)C1CCCCC1	21µM*	?	21µM*	i	0%	1%
Cc1ccccc1NC(=O)C1CC(Cl)=CCC1C(=O)O (stereo not given)	?	i	13µM*	i	4%	7%
Cc1cc([N+](=O)[O-])nn1CCCC(=O)Nc1cccc(Cl)c1Cl	-15%	i	-22%	i	4%	1%
NNC(=O)c1cccc(Cn2cc(Br)c([N+](=O)[O-])n2)c1	?	i	?	i	?	-18%
COc1ccc(-n2nc(C(=O)N(C)c3cccc(C(F)(F)F)c3)c3c4ccccc4n(C)c3c2=O)cc1	-10%	i	-10%	i	/	/
SMILES	TDP1 cell CPT	KB-V1 MDR tox	DT40 TDP1 no CPT	KB-3-1 tox	HT1080 IDH1KD tx	HT1080-NT tox
COc1ccc(-c2onc(C)c2C)cc1S(=O)(=O)NCc1ccc(Br)cc1	10µM*	?	13µM*	?	/	/
COc1cc(OC)c(OC)cc1/C=C1\CC(C)C/C(=C\c2cc(OC)c(OC)cc2OC)C1=O (stereo not given)	18µM*	i	18µM*	?	?	?
CC(C)(C)NC1=CC(=O)OC12CCCCC2	1%	i	15%	i	1%	0%
Cc1ccc(CNc2ncnc3c2cnn3-c2ccccc2)cc1	-54%	i	-17%	i	?	-8%
Cc1ccccc1S(=O)(=O)Cc1ccc(C(=O)NCCCN2CCCC(C)C2)o1 (stereo not given)	-2%	?	33%	i	2%	-1%
COc1ccc(-c2cc(C(=O)N3CCCCC3C)no2)cc1OC (stereo not given)	-3%	/	-17%	/	/	/
COc1cc(C(=O)NCCCNc2nc3cc(C)c(C)cc3cc2C#N)cc(OC)c1OC	?	i	23µM*	i	-2%	14%
COc1c(O)ccc(/C=C(\C#N)c2nc3ccccc3[nH]2)c1[N+](=O)[O-]	3%	i	?	i	3%	5%
O=C(N/N=C/c1ccc(Cl)cc1Cl)C(=O)NC1CC1	-22%	?	-28%	i	10%	12%
CC(=O)N1CCCc2cc(S(=O)(=O)N3CCC(C(=O)NCc4ccccc4)CC3)ccc21	?	i	?	i	/	/
COc1ccc(NC(=O)c2nc(-c3ccc(C)cc3)n3c2CCCCC3)cc1	?	/	16µM*	/	/	/
O=C(NCC1CC1)c1ccccc1Cl	-10%	i	19%	i	0%	0%
CCCCNC(=S)N/N=C/c1cc(C)ccc1C	5.2µM*	?	6.5µM*	?	-4%	-7%
CC(C)NC(=O)COc1coc(CN2CCN(Cc3ccccc3)CC2)cc1=O	-6%	i	-5%	i	23%	21%
CC(NC(=O)OC(C)(C)C)C(=O)NC(CCC(=O)OCc1ccccc1)C(N)=O (stereo not given)	-28%	i	29µM*	i	-2%	-1%
CC(C)c1ccc(NC(=O)c2cc(-c3cc(F)ccc3OCC3CCCO3)n[nH]2)cc1 (stereo not given)	?	i	?	i	3%	0%
CCOc1ccc(N=c2cc(-c3ccc(OC)cc3)oc3ccccc23)cc1	26µM*	?	26µM*	i	?	-22%
